Compounds without any hit were thinned out: in the full panel of roughly 83,000, 20% have a hit.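 Testing used 96-well plates and a 48-hour single-concentration exposure. Example: -40 means 40% of the starting cells died.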 Active and inactive are the calls of the source. The calls were made as follows: active = growth percent below 10; inactive = the rest.
Key:
Experiment in all cases: NCI-60 one-dose screen, 48 h (100 = growth as untreated, 0 = no growth, -100 = all killed)
Settings in all cases: 10 µM unless noted
HCT-15 colon = tested on: HCT-15 colon
HT29 colon = tested on: HT29 colon
SNB-75 CNS = tested on: SNB-75 CNS
SNB-19 CNS = tested on: SNB-19 CNS
U251 CNS = tested on: U251 CNS
PC-3 prostate = tested on: PC-3 prostate
SK-MEL-5 melanoma = tested on: SK-MEL-5 melanoma
UACC-62 melanoma = tested on: UACC-62 melanoma
LOX IMVI melanoma = tested on: LOX IMVI melanoma
SK-MEL-28 melanoma = tested on: SK-MEL-28 melanoma

Measured: growth

CCOC(=O)c1c2c(n3ccc(NC(=O)CCN4CCOCC4)cc13)C(=O)c1ncccc1C2=O
inactive: HCT-15 colon 33.9% | HT29 colon 32.7% | SNB-75 CNS 52.7% | SNB-19 CNS 54.6% | U251 CNS 41.5% | PC-3 prostate 51% | SK-MEL-5 melanoma 42.3% | UACC-62 melanoma 27.7% | LOX IMVI melanoma 15% | SK-MEL-28 melanoma 77.8%

COc1ncc(-c2ccc3ncnc(Nc4cccc(Cl)c4)c3c2)cc1NS(C)(=O)=O
inactive: HCT-15 colon 30.8% | HT29 colon 22.3% | SNB-19 CNS 37.6% | U251 CNS 46.8% | PC-3 prostate 25.9% | SK-MEL-5 melanoma 23.3% | UACC-62 melanoma 19.1% | LOX IMVI melanoma 35.3%
active: SNB-75 CNS 9.09%

O=C1c2cc3c(cc2-c2c1c1cc(F)c(F)cc1c(=O)n2C[C@H](O)CO)OCO3
active: HCT-15 colon 1.58% | HT29 colon 0.994% | SNB-75 CNS 4.14% | SNB-19 CNS 6.51% | U251 CNS -15.5% | PC-3 prostate 8.59% | SK-MEL-5 melanoma -91.5% | UACC-62 melanoma -48.2% | LOX IMVI melanoma -45.4%
inactive: SK-MEL-28 melanoma 10.1%

COc1cc(OC)c(/C=C/C(=O)c2c(OC)cc(OC)cc2OC)c(OC)c1
active: HT29 colon 3.25% | SK-MEL-5 melanoma 1.55% | UACC-62 melanoma 7.8%
inactive: HCT-15 colon 26% | SNB-75 CNS 13.7% | SNB-19 CNS 32.8% | U251 CNS 14.5% | PC-3 prostate 42.8% | LOX IMVI melanoma 10.8% | SK-MEL-28 melanoma 21.9%

C=C1CCC2C3(C)COC(c4ccc(OC)cc4Br)OC3CCC2(C)C1/C=C/C1=CCOC1=O (configuration not stated)
inactive: HCT-15 colon 65.7% | HT29 colon 75.6% | SNB-75 CNS 82.3% | SNB-19 CNS 97.4% | U251 CNS 74.7% | PC-3 prostate 47.7% | SK-MEL-5 melanoma 45.3% | UACC-62 melanoma 61.9% | LOX IMVI melanoma 71.1% | SK-MEL-28 melanoma 80.2%

CCOC(=O)c1c2c(n3ccc(NC(=O)CCN4CCCCC4)cc13)C(=O)c1ncccc1C2=O
inactive: SNB-75 CNS 23.9% | PC-3 prostate 47.3%
active: HCT-15 colon -62.9% | HT29 colon -61.5% | SNB-19 CNS -42.7% | U251 CNS -86.3% | SK-MEL-5 melanoma -83.6% | UACC-62 melanoma -50.6% | LOX IMVI melanoma -63.9% | SK-MEL-28 melanoma -64.7%

Cn1cc(-c2csc(-c3cn(C)c4ncccc34)n2)c2ccccc21
active: HT29 colon 6.11% | SNB-75 CNS -4.48%
inactive: HCT-15 colon 26.5% | SNB-19 CNS 42.4% | U251 CNS 25.1% | PC-3 prostate 35.7% | SK-MEL-5 melanoma 32.6% | UACC-62 melanoma 47% | LOX IMVI melanoma 36.8% | SK-MEL-28 melanoma 61.4%

O=S(=O)(NCCCNc1cc(-c2cn(-c3ccccc3)nc2-c2ccccc2)ccn1)c1ccc(C(F)(F)F)cc1
inactive: HCT-15 colon 41% | HT29 colon 20.5% | SNB-75 CNS 58.6% | SNB-19 CNS 66.9% | U251 CNS 44.4% | PC-3 prostate 17.6% | SK-MEL-5 melanoma 36.8% | UACC-62 melanoma 69.8% | LOX IMVI melanoma 54%

COc1cc(-c2c3c(nc4c2c(C)nn4-c2ccccc2)-c2ccccc2C(=O)C3=O)cc(OC)c1OC
inactive: HCT-15 colon 85.6% | HT29 colon 44.7% | SNB-75 CNS 138% | SNB-19 CNS 101% | U251 CNS 86.7% | PC-3 prostate 53.1% | SK-MEL-5 melanoma 70.5% | UACC-62 melanoma 86.7% | LOX IMVI melanoma 35.7% | SK-MEL-28 melanoma 95%

O=C1c2cccnc2C(=O)c2c1c(C(=O)OCCN1CCCCC1)c1ccccn21
active: HCT-15 colon -48.4% | HT29 colon -9.8% | SNB-75 CNS -63.7% | SNB-19 CNS -31.8% | U251 CNS -29.9% | PC-3 prostate 9.27% | SK-MEL-5 melanoma -97% | UACC-62 melanoma -41.2% | LOX IMVI melanoma -58.6% | SK-MEL-28 melanoma -37.9%

CCCCCCCCCC(=O)Oc1ccc(/C(=C(/C)c2ccccc2)c2ccc(OCCN3CCCC3)cc2)cc1
inactive: PC-3 prostate 15.8%
active: HCT-15 colon -13.4% | HT29 colon -35.5% | SNB-75 CNS -11.6% | SNB-19 CNS 6.86% | U251 CNS -34.3% | SK-MEL-5 melanoma -98.5% | UACC-62 melanoma -69% | LOX IMVI melanoma -72.1% | SK-MEL-28 melanoma -77.9%

COc1ccc2nc3cc(Cl)ccc3c(NCCNCC(O)CO)c2c1 (configuration not stated)
inactive: HCT-15 colon 73.4% | SNB-75 CNS 42.1% | SNB-19 CNS 35.7% | U251 CNS 17.3% | PC-3 prostate 21.4% | SK-MEL-5 melanoma 35.3% | UACC-62 melanoma 11% | SK-MEL-28 melanoma 30.8%
active: HT29 colon 6.37% | LOX IMVI melanoma -55.2%

O=C1c2ccccc2-c2nccc3cc(Cl)nc1c23
active: PC-3 prostate 8.78% | SK-MEL-5 melanoma -89% | LOX IMVI melanoma -22.5%
inactive: HCT-15 colon 17.6% | HT29 colon 14.3% | SNB-75 CNS 65.1% | SNB-19 CNS 105% | U251 CNS 32.8% | UACC-62 melanoma 27.7% | SK-MEL-28 melanoma 55.8%

C=C1CC[C@@H]2[C@](C)(COC(C)=O)[C@H](OC(C)=O)CC[C@@]2(C)[C@@H]1CC(Nc1ccc(S(=O)(=O)Nc2ccc(Cl)nn2)cc1)C1=CCOC1=O (some centres not stated)
inactive: SNB-75 CNS 25.2% | SNB-19 CNS 76% | PC-3 prostate 38.4% | SK-MEL-5 melanoma 35.8%
active: HCT-15 colon -18.4% | HT29 colon -18.3% | U251 CNS -41.2% | UACC-62 melanoma -50% | LOX IMVI melanoma -84.6% | SK-MEL-28 melanoma 6.66%

COc1cnc2c(c1)C(=O)c1c-2n(CCCN2CCN(C)CC2)c(=O)c2cc([N+](=O)[O-])ccc12
active: HCT-15 colon -61.2% | HT29 colon -79.4% | SNB-75 CNS -93.2% | SNB-19 CNS -20.6% | U251 CNS -81.2% | PC-3 prostate 4.16% | SK-MEL-5 melanoma -97.5% | UACC-62 melanoma -77.9% | LOX IMVI melanoma -90.7% | SK-MEL-28 melanoma -80.6%

Cn1c(=O)c2[nH]c(C(O)C(O)C(O)C(O)CO)nc2n(C)c1=O (configuration not stated)
inactive: HCT-15 colon 106% | HT29 colon 99.6% | SNB-75 CNS 92.6% | SNB-19 CNS 97.3% | U251 CNS 100% | PC-3 prostate 93.2% | SK-MEL-5 melanoma 104% | UACC-62 melanoma 99.7% | LOX IMVI melanoma 102% | SK-MEL-28 melanoma 100%

Nc1nc2c(c3ncccc13)C(c1ccc(Cl)c(Cl)c1)Cc1ncccc1-2 (configuration not stated)
inactive: HCT-15 colon 18.2% | SNB-75 CNS 16.4% | SNB-19 CNS 32.1% | U251 CNS 16.9% | PC-3 prostate 19.5% | SK-MEL-5 melanoma 19.8% | UACC-62 melanoma 26.6% | LOX IMVI melanoma 28% | SK-MEL-28 melanoma 49.2%
active: HT29 colon 6.39%

CCN(C(=O)CN1CCN(c2cc3c(cc2F)c(=O)c(C(=O)O)cn3CC)CC1)c1nc(-c2ccccc2)cs1
active: HT29 colon 0.981% | SNB-75 CNS -5.25% | SNB-19 CNS 6.46% | U251 CNS 6.31% | PC-3 prostate 2.39% | SK-MEL-5 melanoma -55.6% | UACC-62 melanoma -5% | LOX IMVI melanoma -35%
inactive: HCT-15 colon 12.3% | SK-MEL-28 melanoma 41.9%

COc1ccc(/C=C/C(=O)c2c(O)c(C)c(O)c3c2OC2=CC(O)=C(C(C)=O)C(=O)[C@]23C)cc1
active: HCT-15 colon -21.3% | HT29 colon -27.2% | SNB-75 CNS -33% | SNB-19 CNS -14.9% | U251 CNS -27.9% | PC-3 prostate -2.15% | SK-MEL-5 melanoma -85.5% | UACC-62 melanoma -59.9% | LOX IMVI melanoma -43.4% | SK-MEL-28 melanoma -50.7%

CCC(c1ccccc1)C(CC)c1ccc(O)c(O)c1 (configuration not stated)
inactive: HCT-15 colon 91.2% | HT29 colon 104% | SNB-75 CNS 86.4% | SNB-19 CNS 116% | U251 CNS 96.6% | PC-3 prostate 92.7% | SK-MEL-5 melanoma 88.3% | UACC-62 melanoma 81.5% | LOX IMVI melanoma 87.9% | SK-MEL-28 melanoma 95.4%

Cc1nc2nc(N)nc(N)c2nc1C
inactive: HCT-15 colon 98.6% | HT29 colon 102% | SNB-75 CNS 93.2% | SNB-19 CNS 95.1% | U251 CNS 99.5% | PC-3 prostate 92.7% | SK-MEL-5 melanoma 101% | UACC-62 melanoma 91.1% | LOX IMVI melanoma 101% | SK-MEL-28 melanoma 109%

CCOC(=O)/C=C/C(=O)[C@H](CC(C)C)NC(=O)[C@H](Cc1ccccc1)NC(=O)OCc1ccccc1
active: LOX IMVI melanoma -82.9%
inactive: HCT-15 colon 15.5% | HT29 colon 57.9% | SNB-75 CNS 69.2% | SNB-19 CNS 93.7% | U251 CNS 50.8% | PC-3 prostate 68.3% | SK-MEL-5 melanoma 97.5% | UACC-62 melanoma 14.4% | SK-MEL-28 melanoma 34.7%

O=S(=O)(NCCCNc1cc(-c2cn(-c3ccccc3)nc2-c2cccc(O)c2)ccn1)c1ccccc1
active: HCT-15 colon 9.91%
inactive: HT29 colon 14.8% | SNB-75 CNS 51% | SNB-19 CNS 77.5% | U251 CNS 41.3% | PC-3 prostate 21.5% | SK-MEL-5 melanoma 15.4% | UACC-62 melanoma 50.1% | LOX IMVI melanoma 17%

O=C1C[C@H](N2C(=O)c3ccccc3S2(=O)=O)C2CO[C@@H]1O2
inactive: HCT-15 colon 59.6% | HT29 colon 70.4% | SNB-75 CNS 91.3% | SNB-19 CNS 106% | U251 CNS 93.3% | PC-3 prostate 99.7% | SK-MEL-5 melanoma 96.2% | UACC-62 melanoma 100% | LOX IMVI melanoma 18.9% | SK-MEL-28 melanoma 66.1%

COc1ccc(C(=O)/C=C/c2c[n+](=O)c3ccc(F)cc3n2[O-])cc1
inactive: HCT-15 colon 101% | HT29 colon 106% | SNB-75 CNS 106% | SNB-19 CNS 103% | U251 CNS 95.1% | PC-3 prostate 104% | SK-MEL-5 melanoma 111% | UACC-62 melanoma 92.1% | LOX IMVI melanoma 94.2% | SK-MEL-28 melanoma 111%

O=C(C[C@@H](C(=O)NCc1cccc(C(F)(F)F)c1)N1C(=O)[C@@H](N2C(=O)OC[C@@H]2c2ccccc2)[C@H]1/C=C/c1ccccc1)NC1CCN(Cc2ccccc2)CC1
inactive: HCT-15 colon 61.1% | SNB-75 CNS 71.7% | SNB-19 CNS 84.6% | U251 CNS 70.9% | PC-3 prostate 54.4% | SK-MEL-5 melanoma 43.1% | UACC-62 melanoma 73.3% | LOX IMVI melanoma 23.9% | SK-MEL-28 melanoma 81.5%
active: HT29 colon 2.51%

CCCCCCCCSC1=CC(=O)C(OC)=C(OC)C1=O
active: PC-3 prostate -13.9% | SK-MEL-5 melanoma 4.84% | LOX IMVI melanoma -48.7%
inactive: HCT-15 colon 10.9% | HT29 colon 35.4% | SNB-75 CNS 75.7% | SNB-19 CNS 79.3% | U251 CNS 42.5% | UACC-62 melanoma 42.9% | SK-MEL-28 melanoma 72.4%
